Results published in PubChem BioAssay AID720517 (National Center for Advancing Translational Sciences (NCATS), 2013).
Inconclusive results are not listed. Entries that show only a call come without a potency. Activity calls are given as the source filed them. Calls follow the shape of the dose curve; as a rule, active = well fitted activation curve with a large enough effect; inconclusive = small, poorly fitted or top-dose-only effect; inactive = flat fitted curve, though single readings scatter.

Test: qHTS for Inhibitors of Cell Surface uPA Generation: FP59 Counterscreen for Cherry-picked Compounds
Conditions: FP59 anthrax toxin cytotoxicity counterscreen, cells; series mostly up to 115 µM

SMILES	Potency
CC1=CC(C)C(C[N+]2(C)CCCCC2)C(C)C1 (stereo not drawn)	inactive
CCCCn1c(N)c(N(CCC(C)C)C(=O)c2sc3nc4n(c(=O)c3c2C)CCC4)c(=O)[nH]c1=O	inactive
CN(CCC#N)C(=S)Nc1ccc(Oc2ccccc2)cc1	inactive
O=C(NCCN1CCOCC1)c1ccccc1Cl	inactive
O=C(O)CSc1nnc(COc2ccccc2)n1-c1ccccc1	inactive
Cc1ccc(N=C2SCCCN2C(=O)c2cccc(N3C(=O)CCC3=O)c2)cc1Cl	inactive
Cc1ccccc1OCCC(=O)NNC(=O)c1ccccc1F	inactive
CCOc1cc(C(=S)N2CCOCC2)ccc1OC(=O)c1cccc(C)c1	inactive
O=C(CCCOc1ccc(Cl)cc1Cl)NCc1ccncc1	inactive
Cc1cc(SCc2ccc(Cl)cc2)nc(=O)[nH]1	inactive
OC(COc1ccc(Br)cc1)CN1CCN(c2ccccc2)CC1 (stereo not drawn)	inactive
CCN1CCCCC(=N/O)/C(=N/O)CCCC1	inactive
O=C(NNC(=O)c1cccc(-n2cccc2)c1)c1ccc(F)cc1	inactive
O=C(Cc1n[nH]c(=O)c2ccccc12)Nc1cccc(S(=O)(=O)N2CCCCCC2)c1	inactive
CC(C)N1CCc2c(sc(NC(=O)Cc3ccccc3)c2C(N)=O)C1	inactive
CC(=O)c1cnc2nc(SCc3cccc(C)c3)nn2c1C	inactive
C[C@@H](CSc1ccccc1)CN1CC[C@H](O)CCC1=O	inactive
Cc1ccc(Nc2nc(Cl)c(C=O)s2)cc1	inactive
Cc1cc(C)cc(NC(=O)COC(=O)CCn2c(C)csc2=O)c1	inactive
CCOC(=O)c1c(C)oc2ccc(OC(=O)COc3c(F)c(F)c(F)c(F)c3F)cc12	inactive
CCOc1ccc(NC(=S)N2CCC(c3ccc(C)cc3)C2)cc1 (stereo not drawn)	inactive
C=CCc1cc(S(=O)(=O)c2ccc(O)c(CC=C)c2)ccc1O	inactive
CCOC(=O)C(CC)n1cnc2c(nnn2-c2ccccc2)c1=O (stereo not drawn)	inactive
